The whole screen tested about 5,500 compounds, of which about 2,000 (36%) were called active. Not shown: some 18% with an inconclusive outcome. Rule as the data show it: active = normalized growth mostly below about 0.91 (no sharp cut-off); inconclusive = no clear call, values can overlap the other calls; inactive = mostly above about 0.92. The list shows a part of the results.
Test: chemical genetic growth profiling, strain panel (AID 1159580);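 also: tested at 20 µM; growth read once vehicle control cultures reached saturation at 30 °C; 1 = growth at the plate median or of vehicle wells; lower values mean less growth of the strain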
Settings: growth OD

Measured: normalized growth

COc1ccc2c(C)cc(=O)oc2c1
inactive: S. cerevisiae deletion strains, locus YJL187C, strain SWE1 (second series), stronger effect = lower value 1.02 | S. cerevisiae deletion strains, locus YJL187C, strain SWE1, stronger effect = lower value 0.997 | S. cerevisiae deletion strains, locus YJR066W, strain TOR1, stronger effect = lower value 0.933 | S. cerevisiae deletion strains, locus YKL009W, strain mrt4, stronger effect = lower value 1.02 | S. cerevisiae deletion strains, locus YKL068W, stronger effect = lower value 1.03 | S. cerevisiae deletion strains, locus YKL085W, strain MDH1 (second series), stronger effect = lower value 1.01 | S. cerevisiae deletion strains, locus YKL085W, strain MDH1, stronger effect = lower value 1.01 | S. cerevisiae deletion strains, locus YKL160W, strain elf1, stronger effect = lower value 1 | S. cerevisiae deletion strains, locus YKL190W, strain CNB1, stronger effect = lower value 1 | S. cerevisiae deletion strains, locus YKR001C, strain vps1, stronger effect = lower value 1.03 | S. cerevisiae deletion strains, locus YKR026C, strain gcn3, stronger effect = lower value 0.991 | S. cerevisiae deletion strains, locus YKR091W, strain srl3, stronger effect = lower value 0.987 | S. cerevisiae deletion strains, locus YLL001W, strain dnm1, stronger effect = lower value 0.986 | S. cerevisiae deletion strains, locus YLL026W, stronger effect = lower value 1 | S. cerevisiae deletion strains, locus YLL041C, strain sdh2, stronger effect = lower value 0.993 | S. cerevisiae deletion strains, locus YLR027C, strain aat2, stronger effect = lower value 0.991 | S. cerevisiae deletion strains, locus YLR039C, strain RIC1, stronger effect = lower value 1.01 | S. cerevisiae deletion strains, locus YLR058C, strain SHM2, stronger effect = lower value 1.01 | S. cerevisiae deletion strains, locus YLR102C, strain apc9, stronger effect = lower value 1.04 | S. cerevisiae deletion strains, locus YLR113W, strain HOG1, stronger effect = lower value 0.998 | S. cerevisiae deletion strains, locus YLR221C, strain rsa3, stronger effect = lower value 0.993 | S. cerevisiae deletion strains, locus YLR258W, strain gsy2, stronger effect = lower value 0.972 | S. cerevisiae deletion strains, locus YLR262C, strain YPT6 (second series), stronger effect = lower value 0.964 | S. cerevisiae deletion strains, locus YLR268W, strain sec22, stronger effect = lower value 1.03 | S. cerevisiae deletion strains, locus YLR320W, strain mms22, stronger effect = lower value 1 | S. cerevisiae deletion strains, locus YLR330W, strain CHS5, stronger effect = lower value 1.01 | S. cerevisiae deletion strains, locus YLR342W, strain FKS1, stronger effect = lower value 0.989 | S. cerevisiae deletion strains, locus YLR357W, strain rsc2, stronger effect = lower value 0.966 | S. cerevisiae deletion strains, locus YLR370C, strain arc18, stronger effect = lower value 0.997 | S. cerevisiae deletion strains, locus YLR371W, strain rom2, stronger effect = lower value 0.998 | S. cerevisiae deletion strains, locus YLR384C, strain iki3, stronger effect = lower value 0.996 | S. cerevisiae deletion strains, locus YLR418C, strain cdc73, stronger effect = lower value 1.03 | S. cerevisiae deletion strains, locus YML016C, strain PPZ1, stronger effect = lower value 1.02 | S. cerevisiae deletion strains, locus YML032C, strain rad52, stronger effect = lower value 1.01 | S. cerevisiae deletion strains, locus YML120C, strain ndi1, stronger effect = lower value 1.02 | S. cerevisiae deletion strains, locus YML124C, strain tub3, stronger effect = lower value 1.02 | S. cerevisiae deletion strains, locus YMR058W, strain fet3, stronger effect = lower value 0.987 | S. cerevisiae deletion strains, locus YMR078C, strain ctf18, stronger effect = lower value 1.03 | S. cerevisiae deletion strains, locus YMR125W, strain sto1, stronger effect = lower value 0.982 | S. cerevisiae deletion strains, locus YMR129W, stronger effect = lower value 1.01 | S. cerevisiae deletion strains, locus YMR205C, strain PFK2, stronger effect = lower value 0.988 | S. cerevisiae deletion strains, locus YMR223W, strain ubp8, stronger effect = lower value 1.02 | S. cerevisiae deletion strains, locus YMR231W, strain pep5, stronger effect = lower value 0.988 | S. cerevisiae deletion strains, locus YMR307W, strain GAS1, stronger effect = lower value 0.994 | S. cerevisiae deletion strains, locus YNL067W, strain RPL9B, stronger effect = lower value 1.01 | S. cerevisiae deletion strains, locus YNL071W, strain lat1, stronger effect = lower value 0.976 | S. cerevisiae deletion strains, locus YNL183C, strain NPR1, stronger effect = lower value 0.933 | S. cerevisiae deletion strains, locus YNL209W, strain ssb2, stronger effect = lower value 1 | S. cerevisiae deletion strains, locus YNL233W, strain BNI4, stronger effect = lower value 1.02 | S. cerevisiae deletion strains, locus YNL248C, strain rpa49, stronger effect = lower value 0.923 | S. cerevisiae deletion strains, locus YNL250W, strain rad50, stronger effect = lower value 1.04 | S. cerevisiae deletion strains, locus YNL271C, strain bni1, stronger effect = lower value 1.03 | S. cerevisiae deletion strains, locus YNL298W, strain CLA4, stronger effect = lower value 1.01 | S. cerevisiae deletion strains, locus YNL307C, strain MCK1, stronger effect = lower value 1.04 | S. cerevisiae deletion strains, locus YNL322C, strain KRE1 (second series), stronger effect = lower value 1 | S. cerevisiae deletion strains, locus YNL322C, strain KRE1, stronger effect = lower value 1.01 | S. cerevisiae deletion strains, locus YNR049C, strain mso1, stronger effect = lower value 0.969 | S. cerevisiae deletion strains, locus YNR052C, strain pop2, stronger effect = lower value 1.02 | S. cerevisiae deletion strains, locus YOL012C, strain htz1 0.756 | S. cerevisiae deletion strains, locus YOL147C, strain pex11, stronger effect = lower value 1.03 | S. cerevisiae deletion strains, locus YOR001W, strain rrp6, stronger effect = lower value 0.97 | S. cerevisiae deletion strains, locus YOR061W, strain CKA2, stronger effect = lower value 1.01 | S. cerevisiae deletion strains, locus YOR069W, strain VPS5, stronger effect = lower value 1.01 | S. cerevisiae deletion strains, locus YOR070C, strain gyp1, stronger effect = lower value 1 | S. cerevisiae deletion strains, locus YOR080W, strain dia2, stronger effect = lower value 0.99 | S. cerevisiae deletion strains, locus YOR083W, strain WHI5, stronger effect = lower value 0.987 | S. cerevisiae deletion strains, locus YOR106W, strain vam3, stronger effect = lower value 0.959 | S. cerevisiae deletion strains, locus YOR136W, strain idh2, stronger effect = lower value 1.03 | S. cerevisiae deletion strains, locus YOR144C, strain elg1, stronger effect = lower value 1.02 | S. cerevisiae deletion strains, locus YOR184W, strain ser1, stronger effect = lower value 1.02 | S. cerevisiae deletion strains, locus YOR231W, strain MKK1, stronger effect = lower value 0.954 | S. cerevisiae deletion strains, locus YOR265W, strain rbl2, stronger effect = lower value 0.996 | S. cerevisiae deletion strains, locus YOR270C, strain vph1, stronger effect = lower value 0.803 | S. cerevisiae deletion strains, locus YOR290C, strain snf2, stronger effect = lower value 1 | S. cerevisiae deletion strains, locus YOR316C, strain cot1, stronger effect = lower value 1.02 | S. cerevisiae deletion strains, locus YPL051W, strain arl3, stronger effect = lower value 1.01 | S. cerevisiae deletion strains, locus YPL078C, strain atp4, stronger effect = lower value 0.994 | S. cerevisiae deletion strains, locus YPL106C, strain sse1, stronger effect = lower value 0.943 | S. cerevisiae deletion strains, locus YPL240C, strain hsp82, stronger effect = lower value 1.01 | S. cerevisiae deletion strains, locus YPL256C, strain CLN2, stronger effect = lower value 1.01 | S. cerevisiae deletion strains, locus YPR119W, strain clb2, stronger effect = lower value 1.02 | S. cerevisiae deletion strains, locus YPR141C, strain kar3, stronger effect = lower value 1.02 | S. cerevisiae deletion strains, locus YPR163C, strain tif3, stronger effect = lower value 1.03 | S. cerevisiae deletion strains, locus YPR167C, strain met16, stronger effect = lower value 1.02 | S. cerevisiae deletion strains, strain wtn01, stronger effect = lower value 1.01 | S. cerevisiae strains, strain wild type, stronger effect = lower value 1.01

— PubChem BioAssay AID1159580 (chemical genetic matrix, 2015)
